Source: the supplement of paper PMC11732987, “Enantioselective OTUD7B fragment discovery through chemoproteomics screening and high-throughput optimisation” (Communications Chemistry, 2025)

Assays:
Assay in all cases: log2 ratio of Biotin-Ahx-Ub-VS probe labelling (fragment/DMSO); higher = less target engagement (more negative = stronger competition), active = hit call of the paper (q ≤ 0.05, log2 ratio ≤ -1)
Conditions in all cases: compound concentration: 200 uM; treatment time: 3 h
USP9X = USP9X (UniProt Q93008)
Method in brief: (§1)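 Using Biotin-Ahx-Ub-VS at 0.5 µM final for 1 h, DUBs were labelled in HEK293T lysate (495 µg per sample) that had first been treated in triplicate with fragment at 200 µM or vehicle for 3 h. NeutrAvidin enrichment, LysC and trypsin digestion and diaPASEF LC-MS/MS followed. Spectronaut label-free quantities were global-median-normalised. Values are average log2 fragment/vehicle ratios by unpaired t-test, using proteins with ≥2 unique peptides.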

UniProt O00487 = molecular target: UniProt O00487
Sequence of UniProt O00487 (O00487 whole entry): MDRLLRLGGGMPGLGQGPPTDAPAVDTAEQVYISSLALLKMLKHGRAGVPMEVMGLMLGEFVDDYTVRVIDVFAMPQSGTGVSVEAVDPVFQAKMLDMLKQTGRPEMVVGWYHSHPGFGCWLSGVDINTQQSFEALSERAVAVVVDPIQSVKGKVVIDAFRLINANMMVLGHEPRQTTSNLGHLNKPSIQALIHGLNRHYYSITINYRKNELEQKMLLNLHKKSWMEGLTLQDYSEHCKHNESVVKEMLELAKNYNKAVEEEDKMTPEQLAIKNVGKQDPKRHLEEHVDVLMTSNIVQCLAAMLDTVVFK
Method in brief: as §1

UniProt O00507 = molecular target: UniProt O00507
Sequence of UniProt O00507 (O00507 whole entry): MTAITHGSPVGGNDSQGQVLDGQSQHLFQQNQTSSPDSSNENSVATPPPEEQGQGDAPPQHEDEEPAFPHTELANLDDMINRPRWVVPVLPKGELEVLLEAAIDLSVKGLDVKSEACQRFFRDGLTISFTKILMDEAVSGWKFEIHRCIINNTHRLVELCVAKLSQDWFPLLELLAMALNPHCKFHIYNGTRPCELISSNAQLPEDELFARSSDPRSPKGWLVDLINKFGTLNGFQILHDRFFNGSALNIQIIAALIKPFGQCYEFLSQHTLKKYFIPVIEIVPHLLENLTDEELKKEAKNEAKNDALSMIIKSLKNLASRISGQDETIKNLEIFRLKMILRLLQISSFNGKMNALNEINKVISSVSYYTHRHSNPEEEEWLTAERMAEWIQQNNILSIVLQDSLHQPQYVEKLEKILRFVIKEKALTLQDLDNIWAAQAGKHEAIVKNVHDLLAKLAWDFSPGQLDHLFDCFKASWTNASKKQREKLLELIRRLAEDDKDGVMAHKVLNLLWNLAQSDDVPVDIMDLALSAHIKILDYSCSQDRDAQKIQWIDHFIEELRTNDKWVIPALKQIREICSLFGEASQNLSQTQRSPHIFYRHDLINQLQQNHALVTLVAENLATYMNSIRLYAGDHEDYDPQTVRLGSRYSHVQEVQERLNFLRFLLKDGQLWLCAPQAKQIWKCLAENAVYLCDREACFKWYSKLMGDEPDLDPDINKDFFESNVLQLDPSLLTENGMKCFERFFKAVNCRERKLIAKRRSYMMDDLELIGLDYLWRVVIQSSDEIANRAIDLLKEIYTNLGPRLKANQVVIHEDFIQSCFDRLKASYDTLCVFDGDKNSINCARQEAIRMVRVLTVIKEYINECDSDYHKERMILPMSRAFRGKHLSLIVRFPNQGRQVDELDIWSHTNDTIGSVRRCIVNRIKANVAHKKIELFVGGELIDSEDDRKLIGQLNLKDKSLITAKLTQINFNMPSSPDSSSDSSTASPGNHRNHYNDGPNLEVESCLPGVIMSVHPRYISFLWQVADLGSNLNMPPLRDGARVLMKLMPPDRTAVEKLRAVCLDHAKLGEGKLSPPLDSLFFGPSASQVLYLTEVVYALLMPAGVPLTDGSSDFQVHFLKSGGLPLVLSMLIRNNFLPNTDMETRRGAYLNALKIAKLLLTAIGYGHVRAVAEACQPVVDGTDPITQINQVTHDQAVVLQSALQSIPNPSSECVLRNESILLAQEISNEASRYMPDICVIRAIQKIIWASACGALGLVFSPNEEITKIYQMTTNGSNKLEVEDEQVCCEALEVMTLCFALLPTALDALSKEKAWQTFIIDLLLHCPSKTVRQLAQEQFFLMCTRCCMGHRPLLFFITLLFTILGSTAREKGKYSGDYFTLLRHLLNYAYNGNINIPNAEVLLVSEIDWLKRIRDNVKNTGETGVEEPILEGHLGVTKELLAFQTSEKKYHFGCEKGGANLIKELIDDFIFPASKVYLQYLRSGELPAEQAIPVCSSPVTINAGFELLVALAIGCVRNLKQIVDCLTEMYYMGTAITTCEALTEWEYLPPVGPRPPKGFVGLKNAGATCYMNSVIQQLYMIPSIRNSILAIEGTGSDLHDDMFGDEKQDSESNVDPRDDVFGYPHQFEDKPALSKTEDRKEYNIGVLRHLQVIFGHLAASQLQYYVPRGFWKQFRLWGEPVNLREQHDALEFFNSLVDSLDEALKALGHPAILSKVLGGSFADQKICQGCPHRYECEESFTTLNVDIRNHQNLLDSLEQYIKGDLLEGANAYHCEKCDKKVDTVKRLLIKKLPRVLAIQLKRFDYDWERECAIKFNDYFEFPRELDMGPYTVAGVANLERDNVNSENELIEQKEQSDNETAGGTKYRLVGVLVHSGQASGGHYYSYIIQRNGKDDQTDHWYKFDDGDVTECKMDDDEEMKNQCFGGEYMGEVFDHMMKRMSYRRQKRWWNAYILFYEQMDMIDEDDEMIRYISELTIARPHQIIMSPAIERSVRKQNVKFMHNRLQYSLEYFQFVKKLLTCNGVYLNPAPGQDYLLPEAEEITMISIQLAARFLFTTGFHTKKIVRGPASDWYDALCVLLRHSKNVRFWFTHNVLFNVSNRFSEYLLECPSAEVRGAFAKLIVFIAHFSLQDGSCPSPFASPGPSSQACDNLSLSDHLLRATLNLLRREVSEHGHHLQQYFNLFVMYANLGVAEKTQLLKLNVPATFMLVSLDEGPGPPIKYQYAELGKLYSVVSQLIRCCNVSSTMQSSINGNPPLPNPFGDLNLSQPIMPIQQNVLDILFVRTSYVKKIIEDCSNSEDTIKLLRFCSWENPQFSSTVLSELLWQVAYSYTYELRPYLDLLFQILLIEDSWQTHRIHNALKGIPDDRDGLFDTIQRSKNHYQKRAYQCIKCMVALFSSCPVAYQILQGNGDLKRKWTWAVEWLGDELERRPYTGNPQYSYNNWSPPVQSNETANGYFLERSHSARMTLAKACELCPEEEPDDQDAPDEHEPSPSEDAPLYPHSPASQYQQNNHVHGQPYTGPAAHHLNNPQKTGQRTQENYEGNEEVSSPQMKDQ
Method in brief: as §1

UniProt P51784 = molecular target: UniProt P51784
Sequence of UniProt P51784 (P51784 whole entry): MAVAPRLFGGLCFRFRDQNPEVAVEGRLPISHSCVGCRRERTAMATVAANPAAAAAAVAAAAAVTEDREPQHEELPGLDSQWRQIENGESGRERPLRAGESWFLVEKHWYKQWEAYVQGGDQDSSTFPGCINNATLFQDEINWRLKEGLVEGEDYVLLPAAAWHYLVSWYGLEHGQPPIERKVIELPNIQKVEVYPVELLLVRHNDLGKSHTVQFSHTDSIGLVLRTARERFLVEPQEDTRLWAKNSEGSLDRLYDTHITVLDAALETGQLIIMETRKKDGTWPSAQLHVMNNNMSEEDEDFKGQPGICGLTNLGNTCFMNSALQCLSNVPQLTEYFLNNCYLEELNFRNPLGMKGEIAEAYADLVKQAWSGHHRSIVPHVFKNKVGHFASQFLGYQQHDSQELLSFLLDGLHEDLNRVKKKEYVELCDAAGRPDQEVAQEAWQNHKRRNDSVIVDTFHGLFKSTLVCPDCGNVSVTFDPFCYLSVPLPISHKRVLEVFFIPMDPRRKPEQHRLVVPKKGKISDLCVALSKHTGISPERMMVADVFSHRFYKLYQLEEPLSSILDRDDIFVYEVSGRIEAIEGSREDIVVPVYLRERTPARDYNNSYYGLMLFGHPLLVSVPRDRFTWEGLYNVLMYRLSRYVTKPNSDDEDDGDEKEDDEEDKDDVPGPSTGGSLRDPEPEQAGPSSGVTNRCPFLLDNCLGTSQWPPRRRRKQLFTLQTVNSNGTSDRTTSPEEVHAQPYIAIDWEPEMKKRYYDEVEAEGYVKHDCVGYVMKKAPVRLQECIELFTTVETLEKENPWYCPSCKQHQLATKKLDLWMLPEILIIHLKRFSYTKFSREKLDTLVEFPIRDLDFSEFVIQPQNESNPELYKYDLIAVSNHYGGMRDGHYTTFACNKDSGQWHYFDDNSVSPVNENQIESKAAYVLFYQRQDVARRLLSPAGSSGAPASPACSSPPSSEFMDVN
Method in brief: as §1

UniProt Q5T2D3 = molecular target: T1, UniProt Q5T2D3
T1 sequence (whole entry): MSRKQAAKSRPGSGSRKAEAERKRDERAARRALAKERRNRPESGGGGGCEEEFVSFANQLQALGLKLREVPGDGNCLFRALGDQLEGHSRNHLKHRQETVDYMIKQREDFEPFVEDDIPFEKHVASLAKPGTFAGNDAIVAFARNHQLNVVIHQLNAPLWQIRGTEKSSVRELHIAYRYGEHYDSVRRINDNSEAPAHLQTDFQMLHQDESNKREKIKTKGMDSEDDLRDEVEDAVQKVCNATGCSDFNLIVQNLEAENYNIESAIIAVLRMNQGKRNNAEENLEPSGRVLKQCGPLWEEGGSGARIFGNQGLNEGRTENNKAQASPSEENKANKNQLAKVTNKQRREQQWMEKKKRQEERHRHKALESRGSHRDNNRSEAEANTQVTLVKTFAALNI
Method in brief: as §1

UniProt Q8TE49 = molecular target: T2, UniProt Q8TE49
T2 sequence (whole entry): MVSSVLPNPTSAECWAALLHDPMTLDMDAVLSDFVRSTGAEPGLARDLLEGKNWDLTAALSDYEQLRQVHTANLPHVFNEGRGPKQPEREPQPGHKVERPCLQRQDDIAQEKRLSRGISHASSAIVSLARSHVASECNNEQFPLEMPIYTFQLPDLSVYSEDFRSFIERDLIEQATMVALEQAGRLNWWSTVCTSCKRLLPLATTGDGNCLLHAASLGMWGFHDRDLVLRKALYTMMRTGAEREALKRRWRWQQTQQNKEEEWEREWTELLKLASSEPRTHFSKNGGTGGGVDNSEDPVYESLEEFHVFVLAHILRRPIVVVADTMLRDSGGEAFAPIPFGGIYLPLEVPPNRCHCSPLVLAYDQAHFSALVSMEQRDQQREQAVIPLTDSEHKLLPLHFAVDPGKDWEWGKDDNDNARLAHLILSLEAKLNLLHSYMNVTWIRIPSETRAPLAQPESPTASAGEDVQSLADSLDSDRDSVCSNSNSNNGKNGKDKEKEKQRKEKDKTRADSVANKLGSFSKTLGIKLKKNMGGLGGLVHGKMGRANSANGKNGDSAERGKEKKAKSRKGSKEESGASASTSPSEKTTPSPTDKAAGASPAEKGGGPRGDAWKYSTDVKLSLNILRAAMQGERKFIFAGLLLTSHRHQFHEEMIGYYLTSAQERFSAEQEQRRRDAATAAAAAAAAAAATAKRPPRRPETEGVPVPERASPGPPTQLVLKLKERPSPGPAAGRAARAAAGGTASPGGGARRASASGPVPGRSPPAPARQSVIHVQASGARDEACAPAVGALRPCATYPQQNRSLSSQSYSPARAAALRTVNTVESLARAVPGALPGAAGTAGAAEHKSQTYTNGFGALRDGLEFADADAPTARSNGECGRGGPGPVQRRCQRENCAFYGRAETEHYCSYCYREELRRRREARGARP
Method in brief: as §1

UniProt Q9P2H5 = molecular target: T3, UniProt Q9P2H5
T3 sequence (whole entry): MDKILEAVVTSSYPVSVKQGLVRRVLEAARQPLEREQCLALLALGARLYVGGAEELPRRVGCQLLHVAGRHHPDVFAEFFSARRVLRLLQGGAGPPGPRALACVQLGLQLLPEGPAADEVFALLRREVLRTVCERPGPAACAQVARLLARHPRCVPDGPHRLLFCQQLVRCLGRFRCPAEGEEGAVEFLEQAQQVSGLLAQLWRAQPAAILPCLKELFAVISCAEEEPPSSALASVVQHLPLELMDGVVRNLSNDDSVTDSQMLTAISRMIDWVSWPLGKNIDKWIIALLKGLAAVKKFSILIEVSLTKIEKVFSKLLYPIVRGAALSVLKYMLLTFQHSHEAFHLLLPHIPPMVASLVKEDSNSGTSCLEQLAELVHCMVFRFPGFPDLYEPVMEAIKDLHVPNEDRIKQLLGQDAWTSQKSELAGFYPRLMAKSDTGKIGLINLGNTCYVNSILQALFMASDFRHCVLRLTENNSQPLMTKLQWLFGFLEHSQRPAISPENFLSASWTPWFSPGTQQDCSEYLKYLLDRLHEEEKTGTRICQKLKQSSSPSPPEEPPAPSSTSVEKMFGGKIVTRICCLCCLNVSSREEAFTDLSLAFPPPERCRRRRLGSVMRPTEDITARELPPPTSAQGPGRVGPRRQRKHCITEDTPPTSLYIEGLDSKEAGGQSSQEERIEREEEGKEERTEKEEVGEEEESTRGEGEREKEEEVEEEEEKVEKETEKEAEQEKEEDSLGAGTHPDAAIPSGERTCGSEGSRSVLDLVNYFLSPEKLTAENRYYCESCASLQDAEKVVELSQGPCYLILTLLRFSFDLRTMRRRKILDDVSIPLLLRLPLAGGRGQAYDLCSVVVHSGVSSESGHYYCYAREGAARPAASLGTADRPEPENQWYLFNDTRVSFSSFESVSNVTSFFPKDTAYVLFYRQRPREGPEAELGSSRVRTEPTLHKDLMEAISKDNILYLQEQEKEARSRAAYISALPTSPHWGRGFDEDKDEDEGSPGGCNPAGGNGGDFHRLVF
Method in brief: as §1

UniProt Q9UGI0 = molecular target: T4, UniProt Q9UGI0
T4 sequence (whole entry): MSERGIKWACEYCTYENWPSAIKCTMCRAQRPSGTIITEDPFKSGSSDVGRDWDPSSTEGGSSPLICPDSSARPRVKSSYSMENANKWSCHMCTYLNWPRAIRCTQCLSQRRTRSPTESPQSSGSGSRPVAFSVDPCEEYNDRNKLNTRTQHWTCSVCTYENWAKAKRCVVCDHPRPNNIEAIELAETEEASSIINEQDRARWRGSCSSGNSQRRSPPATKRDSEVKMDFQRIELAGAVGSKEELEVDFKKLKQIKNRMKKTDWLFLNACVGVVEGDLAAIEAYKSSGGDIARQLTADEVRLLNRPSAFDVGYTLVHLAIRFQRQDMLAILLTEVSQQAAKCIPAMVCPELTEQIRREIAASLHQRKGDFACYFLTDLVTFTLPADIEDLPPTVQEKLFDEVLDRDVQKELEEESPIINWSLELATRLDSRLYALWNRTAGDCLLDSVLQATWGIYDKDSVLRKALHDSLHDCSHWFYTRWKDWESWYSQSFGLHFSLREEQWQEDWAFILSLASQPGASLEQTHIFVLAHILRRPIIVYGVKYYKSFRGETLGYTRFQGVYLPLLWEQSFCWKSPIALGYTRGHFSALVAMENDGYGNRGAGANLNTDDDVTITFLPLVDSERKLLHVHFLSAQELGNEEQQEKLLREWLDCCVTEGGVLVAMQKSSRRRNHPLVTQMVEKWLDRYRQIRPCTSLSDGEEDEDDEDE
Method in brief: as §1

YOD1 = molecular target: T5, YOD1 (UniProt Q5VVQ6)
T5 sequence (whole entry): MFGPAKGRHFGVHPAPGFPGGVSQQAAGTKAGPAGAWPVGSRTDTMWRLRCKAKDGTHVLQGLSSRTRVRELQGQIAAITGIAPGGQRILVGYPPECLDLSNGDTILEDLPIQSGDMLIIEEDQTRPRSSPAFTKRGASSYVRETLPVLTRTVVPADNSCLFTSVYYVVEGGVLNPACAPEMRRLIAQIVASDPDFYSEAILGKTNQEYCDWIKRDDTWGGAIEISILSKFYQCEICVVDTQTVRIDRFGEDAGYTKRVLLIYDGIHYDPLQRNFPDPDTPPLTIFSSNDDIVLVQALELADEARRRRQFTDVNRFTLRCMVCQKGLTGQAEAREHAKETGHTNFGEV
Method in brief: as §1

Measured: log2 ratio of Biotin-Ahx-Ub-VS probe labelling

O=C(CCl)NC1CCC2(CC1)OCCO2
inactive: USP9X -0.361 | UniProt O00487 -0.145 | UniProt O00507 -0.379 | UniProt P51784 -0.104 | UniProt Q5T2D3 -0.473 | UniProt Q8TE49 -0.565 | UniProt Q9P2H5 -0.399 | UniProt Q9UGI0 -0.544 | YOD1 -0.297
